According to article PMC5540273 (PLoS ONE, 2017):

The compounds below were run on JAK2(JH1domain-catalytic). Conditions: concentration: 1 μM, replicates: in singlicate; n = 1.
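Also: KINOMEscan kinase panel screen.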

Row | SMILES | %Inh [%]
1 | COc1cc2ncnc(Nc3ccc(OCc4ccccc4Br)c(Cl)c3)c2cc1OC.Cl [GI261590] | 0
2 | CSc1nn2c(=O)cc(N3CCOCC3)nc2n1Cc1cccc(Cl)c1Cl [GSK2347225] | 18
3 | Fc1cccc(COc2ccc(Nc3ncnc4sc(-c5ccc[nH]5)cc34)cc2Cl)c1 [GW707818] | 100
4 | Cl.O=S(=O)(c1cccc(F)c1)c1ccc(Nc2ncnc3cc(Br)sc23)cc1Cl [GSK306886] | 2
5 | CN1c2ccc(-c3ccc(C(=O)NCCO)cc3)cc2-c2[nH]ncc2S1(=O)=O | 13
6 | Nc1nc(-c2ccc3c(N)n[nH]c3c2)cc(N2CCCCC2)n1 [GSK2228768] | 0
7 | Cn1ccc2ncnc(Oc3ccc(NC(=O)Nc4cccnc4)c(Cl)c3)c21 | 0
8 | Clc1cc(Nc2ncnc3cc[nH]c23)ccc1OCc1ccccn1 | 16
9 | Cl.Cl.c1ccc(-c2cc3ccncc3cc2OC2CCNCC2)cc1 [GSK1122999] | 8
10 | Fc1ccc(Nc2nccc(-c3c(-c4ccc(Cl)cc4)nn4ncccc34)n2)cc1F [GW829058] | 39
11 | C[C@H]1CC[C@@H](C(=O)Nc2ccccc2)CN1c1cc(-c2ccc3c(N)n[nH]c3c2)nc(N)n1 [GSK2283293] | 0
12 | FC(F)(F)c1cc(Nc2nccc(-c3c(-c4ccc(Cl)cc4)nn4ncccc34)n2)ccc1Cl [GW829351] | 13
13 | FC(F)(F)c1ccc(-c2cc(-c3c[nH]nc3-c3ccccn3)ccn2)cc1 [GW599550] | 14
14 | Nc1nc(-c2cccnc2)c(-c2ccnc3ccccc23)s1 [GW684083] | 0
15 | Cl.c1ccc(Cn2ncc3cc(Nc4ncnc5ccccc45)ccc32)cc1 [GW273749] | 11
16 | O=C(NCCCN1CCCC1=O)c1cnc(NCc2cc(Cl)ccc2Cl)nc1NC1CCNCC1 | 33
17 | Cc1ccc(O)cc1Nc1cc(C(F)(F)F)nc2ccc(-c3ccncc3)cc12 [GW630823] | 0
18 | C[C@@H]1CCN(C(=O)CO)C[C@@H]1N(C)c1ncnc2[nH]ccc12 | 100

Row | SMILES | %Inh [%]
19 | COc1ccc(NC(=O)Nc2ccc(C)c(-c3ccc(C(=O)Nc4ccncc4)cc3)c2)cc1 [GSK1398475] | 0
20 | O=c1cc(N2CCOCC2)nc2n(Cc3cccc(Cl)c3)ccn12 [GSK2296823] | 10
21 | CC(C)N1CCC(n2cnc(-c3ccc(F)cc3)c2-c2ccnc(N)n2)CC1 [SB-223132] | 0
22 | Clc1cccc(-c2nc(Nc3ccncc3)c3ccccc3n2)c1 [GW873004] | 0
23 | COC(=O)c1c(-c2ccccc2)c2cc(Cl)ccc2c(=O)n1Cc1ccc(S(C)(=O)=O)cc1 | 5
24 | Oc1ccc2ncnc(Nc3ccc(OCc4ccccc4)cc3)c2c1 [GI262866] | 0
25 | COc1cc2c(Nc3cccc(NC(=O)c4ccccc4)c3)ncnc2cc1OCCCN1CCOCC1 [GSK223810] | 4
26 | CCc1nc(-c2cccc(C)c2)c(-c2ccnc(NC(=O)c3ccccc3)c2)s1 | 19
27 | Clc1ccc(-c2cc(-c3c[nH]nc3-c3ccccn3)ccn2)cc1 [GW681251] | 2
28 | Nc1nc(-c2ccc3c(N)n[nH]c3c2)cc(N2CCC[C@@H](C(=O)Nc3ccccc3)C2)n1.O=C(O)C(F)(F)F.O=C(O)C(F)(F)F [GSK2288359] | 100
29 | CCn1c(-c2ccncc2)nc2cnccc21 [SB-735216] | 10
30 | Cn1ccc2ncnc(Nc3ccc(Oc4cccc(Cl)c4)c(Cl)c3)c21 | 15
31 | Fc1ccc(-c2ncn(CCCNCc3ccccc3)c2-c2ccncc2)cc1 | 36
32 | CC(C)(C)OC(=O)NC1CCCN(c2cc(-c3ccc4c(N)n[nH]c4c3)nc(N)n2)C1 (centres unmarked) [GSK2286096] | 0
33 | CC(=O)Nc1n[nH]c2ncc(-c3ccccc3)cc12 [SB-548492] | 15
34 | COc1ccc(Nc2nccc(N3CCC(NC(=O)Nc4ccc5c(c4)OCO5)C3)n2)cc1 (centres unmarked) [GSK1379745] | 19
35 | CN1CCC(n2cnc(-c3ccc(F)cc3)c2-c2ccnc(NC3CCNCC3)n2)CC1 [SB-229482] | 18

What follows are compounds tested on JAK3(JH1domain-catalytic). Conditions: concentration: 1 μM, replicates: in singlicate; n = 1.

Row | SMILES | %Inh [%]
36 | COc1cc2ncnc(Nc3ccc(OCc4ccccc4Br)c(Cl)c3)c2cc1OC.Cl [GI261590] | 0
37 | CSc1nn2c(=O)cc(N3CCOCC3)nc2n1Cc1cccc(Cl)c1Cl [GSK2347225] | 0
38 | Fc1cccc(COc2ccc(Nc3ncnc4sc(-c5ccc[nH]5)cc34)cc2Cl)c1 [GW707818] | 0
39 | Cl.O=S(=O)(c1cccc(F)c1)c1ccc(Nc2ncnc3cc(Br)sc23)cc1Cl [GSK306886] | 0
40 | CN1c2ccc(-c3ccc(C(=O)NCCO)cc3)cc2-c2[nH]ncc2S1(=O)=O | 97.2
41 | COc1ccc(-c2nc3n(c2-c2ccncc2)CCC3)cc1 [SKF-104493] | 0
42 | Nc1nc(-c2ccc3c(N)n[nH]c3c2)cc(N2CCCCC2)n1 [GSK2228768] | 0
43 | Cn1ccc2ncnc(Oc3ccc(NC(=O)Nc4cccnc4)c(Cl)c3)c21 | 21
44 | Clc1cc(Nc2ncnc3cc[nH]c23)ccc1OCc1ccccn1 | 0
45 | Cl.Cl.c1ccc(-c2cc3ccncc3cc2OC2CCNCC2)cc1 [GSK1122999] | 0
46 | Fc1ccc(Nc2nccc(-c3c(-c4ccc(Cl)cc4)nn4ncccc34)n2)cc1F [GW829058] | 37
47 | C[C@H]1CC[C@@H](C(=O)Nc2ccccc2)CN1c1cc(-c2ccc3c(N)n[nH]c3c2)nc(N)n1 [GSK2283293] | 0
48 | FC(F)(F)c1cc(Nc2nccc(-c3c(-c4ccc(Cl)cc4)nn4ncccc34)n2)ccc1Cl [GW829351] | 0
49 | FC(F)(F)c1ccc(-c2cc(-c3c[nH]nc3-c3ccccn3)ccn2)cc1 [GW599550] | 0
50 | Nc1nc(-c2cccnc2)c(-c2ccnc3ccccc23)s1 [GW684083] | 0
51 | Cl.c1ccc(Cn2ncc3cc(Nc4ncnc5ccccc45)ccc32)cc1 [GW273749] | 0
52 | O=C(NCCCN1CCCC1=O)c1cnc(NCc2cc(Cl)ccc2Cl)nc1NC1CCNCC1 | 0
53 | Cc1ccc(O)cc1Nc1cc(C(F)(F)F)nc2ccc(-c3ccncc3)cc12 [GW630823] | 0

Row | SMILES | %Inh [%]
54 | C[C@@H]1CCN(C(=O)CO)C[C@@H]1N(C)c1ncnc2[nH]ccc12 | 98.8
55 | COc1ccc(NC(=O)Nc2ccc(C)c(-c3ccc(C(=O)Nc4ccncc4)cc3)c2)cc1 [GSK1398475] | 0
56 | O=c1cc(N2CCOCC2)nc2n(Cc3cccc(Cl)c3)ccn12 [GSK2296823] | 0
57 | CC(C)N1CCC(n2cnc(-c3ccc(F)cc3)c2-c2ccnc(N)n2)CC1 [SB-223132] | 24
58 | Clc1cccc(-c2nc(Nc3ccncc3)c3ccccc3n2)c1 [GW873004] | 13
59 | COC(=O)c1c(-c2ccccc2)c2cc(Cl)ccc2c(=O)n1Cc1ccc(S(C)(=O)=O)cc1 | 4
60 | Oc1ccc2ncnc(Nc3ccc(OCc4ccccc4)cc3)c2c1 [GI262866] | 0
61 | COc1cc2c(Nc3cccc(NC(=O)c4ccccc4)c3)ncnc2cc1OCCCN1CCOCC1 [GSK223810] | 0
62 | CCc1nc(-c2cccc(C)c2)c(-c2ccnc(NC(=O)c3ccccc3)c2)s1 | 8
63 | Clc1ccc(-c2cc(-c3c[nH]nc3-c3ccccn3)ccn2)cc1 [GW681251] | 0
64 | Nc1nc(-c2ccc3c(N)n[nH]c3c2)cc(N2CCC[C@@H](C(=O)Nc3ccccc3)C2)n1.O=C(O)C(F)(F)F.O=C(O)C(F)(F)F [GSK2288359] | 0
65 | CCn1c(-c2ccncc2)nc2cnccc21 [SB-735216] | 0
66 | Cn1ccc2ncnc(Nc3ccc(Oc4cccc(Cl)c4)c(Cl)c3)c21 | 4
67 | Fc1ccc(-c2ncn(CCCNCc3ccccc3)c2-c2ccncc2)cc1 | 8
68 | CC(C)(C)OC(=O)NC1CCCN(c2cc(-c3ccc4c(N)n[nH]c4c3)nc(N)n2)C1 (centres unmarked) [GSK2286096] | 0
69 | CC(=O)Nc1n[nH]c2ncc(-c3ccccc3)cc12 [SB-548492] | 0
70 | COc1ccc(Nc2nccc(N3CCC(NC(=O)Nc4ccc5c(c4)OCO5)C3)n2)cc1 (centres unmarked) [GSK1379745] | 0
71 | CN1CCC(n2cnc(-c3ccc(F)cc3)c2-c2ccnc(NC3CCNCC3)n2)CC1 [SB-229482] | 0
